Laboratory results taken from PubChem BioAssay AID463173 (ICCB-Longwood Screening Facility, Harvard Medical School, 2010).
Hit rate of the full screen: of about 52,000 compounds, about 4,300 (8.3%) were called active. For the sample, actives were picked, then their nearest neighbours and some compounds at random. Values without a mark were called inactive. No stated cut-off is given here; in the data, active means survival mostly below about 52% (no sharp cut-off); inactive means mostly above about 56%.

System: DeltatarO mutant
Experiment: S. aureus survival, RN4220 and DeltatarO strains – OD600, teichoic acid synthesis inhibitors, primary screen (AID 463173)
Details: S. aureus RN4220 wild type/DeltatarO growth, OD600, 18 h, active compounds read low, screened at 18.75 µg/mL (by protocol)

How did the survival turn out when Cc1nc2ccc(S(=O)(=O)NCC(=O)Nc3ccc(F)cc3F)cc2s1 was run?
The survival was 120%.

O=C1C2=C(Nc3ccccc3SC2c2ccc(C(F)(F)F)cc2)c2ccccc21 (stereo unspecified) was tested. Which survival did it give?
The survival was 16% (active).

With CCOc1ccccc1CNC(=O)CN1C(=O)CCCc2ccccc21 as the molecule, how does the survival read?
The survival was 86%.

How did the survival turn out when Cc1ccc(-n2ncc(C(=O)N3CCN(C4CCCCC4)CC3)c2C2CCN(C(=O)OC(C)(C)C)CC2)cc1 was run?
The survival was 82%.

COc1ccccc1OCCCn1c(C2CC(=O)N(c3ccccc3Cl)C2)nc2ccccc21 (stereo unspecified) was tested. Which survival did it give?
Its survival is 75%.

CCCn1c(NCc2ccccc2C)nc2ccccc21 was tested. Which survival did it give?
The survival was 108%.

With Cc1c(C(=O)N2CCCCC2)c(S(=O)(=O)NCc2ccc(N(C)C)cc2)c(C)n1C as the molecule, how does the survival read?
Its survival is 120%.

Which survival does the source give for CCOC(=O)c1ccccc1NC(=O)Nc1cc2c(cc1N1CCCCC1)n(C)c(=O)n2C here?
Its survival is 76%.

For COc1ccc(Cn2ccnc2SCC(=O)NCc2ccco2)cc1, which survival is on record?
Its survival is 75%.

How did the survival turn out when CCS(=O)(=O)N1CCc2cc(C(=O)Nc3ccc(OC)cc3OC)ccc21 was run?
The survival was 44% (active).

For CCc1ccc(-c2cn3c(n2)sc2cc(C(=O)NC4CCCCC4)ccc23)cc1, which survival is on record?
Its survival is 87%.

For CCC1CCCCN1C(=O)CSc1nc2c([nH]c3ccccc32)c(=O)n1-c1cccc(OC)c1 (stereo unspecified), which survival is on record?
Its survival is 66%.

With CC(=O)Nc1ccc(NC(=O)c2c(C)nn(-c3ccccc3)c2-n2cccc2)cc1 as the molecule, how does the survival read?
The survival was 84%.

How did the survival turn out when Cc1ccc(CSc2ccc(-c3cccs3)nn2)cc1 was run?
Its survival is 89%.

For COC(=O)C1=C(C)NC(=O)C1(NC(=O)c1cc(OC)c(OC)c(OC)c1)C(F)(F)F (stereo unspecified), which survival is on record?
The survival was 54%.

For COc1ccc(-c2nc3ccccc3s2)cc1NC(=O)c1ccc(C#N)cc1F, which survival is on record?
Its survival is 168%.

CCOC(=O)c1cc2c(=O)n3ccccc3nc2n(C(C)C)c1=NC(=O)c1c(-c2c(F)cccc2Cl)noc1C was tested. Which survival did it give?
Its survival is 151%.

For COc1cccc(C(=O)Nc2ccc3oc(-c4cccc5c(Br)cccc45)nc3c2)c1, which survival is on record?
The survival was 59%.

With CCOC(=O)c1c(Nc2ccccc2)nnc(-c2ccccc2)c1-c1ccccc1 as the molecule, how does the survival read?
Its survival is 6% (active).

How did the survival turn out when CC(C)c1ccc(NC(=O)c2cc(S(=O)(=O)NC3CCCCC3)ccc2F)cc1 was run?
The survival was 102%.

For CCSc1ncc(Cl)c(C(=O)N(Cc2ccccc2Cl)C2CCS(=O)(=O)C2)n1 (stereo unspecified), which survival is on record?
The survival was 83%.

For CC(C)(C)OC(=O)N1CCC(c2c(C(=O)NCCN3CCOCC3)cnn2-c2ccc(F)cc2F)CC1, which survival is on record?
The survival was -1% (active).

How did the survival turn out when CCn1c(SC)nnc1C1CCCN1CC(=O)N1CCN(Cc2ccc3c(c2)OCO3)CC1 (stereo unspecified) was run?
The survival was 79%.

COc1ccc(S(=O)(=O)NCCc2cn3ccsc3n2)cc1OC was tested. Which survival did it give?
The survival was -1% (active).

Which survival does the source give for COc1ccc(-n2cc(C(=O)NCCc3cc(OC)ccc3OC)c3ccccc3c2=O)cc1 here?
The survival was 55% (active).

COc1ccc(-c2nc3scc(CCNS(=O)(=O)c4ccccc4F)n3n2)cc1 was tested. Which survival did it give?
Its survival is 90%.

How did the survival turn out when COc1ccc(Nc2ncc(C(=O)Nc3cc(Cl)c(OC)cc3OC)c3ccccc23)cc1 was run?
Its survival is 72%.

With CC(C)(C)C1CCc2c(sc(NC(=O)c3cc4ccccc4c(=O)o3)c2C(N)=O)C1 (stereo unspecified) as the molecule, how does the survival read?
Its survival is 44% (active).

With COc1ccc(-n2ncc(C(=O)NCc3ccco3)c2C2CCN(C(=O)OC(C)(C)C)CC2)cc1 as the molecule, how does the survival read?
Its survival is 83%.

Which survival does the source give for O=C(/C=C/c1ccco1)Nc1ccc(Cl)c(-c2nc3cc(Cl)ccc3o2)c1 here?
The survival was 65%.

With Cc1ccc(Cn2c(CNC(=O)c3ccccc3Br)nc3cccnc32)cc1 as the molecule, how does the survival read?
The survival was 120%.
